Results: PubChem BioAssay (EPA / NIEHS)
Several values for one entry are separate records, joined by “and”; a condition that tells them apart may be missing. Identical values can stand only once. Activity calls are given as the source filed them. How the source made its calls: active means hit-call score of the fitted dose curve at least 0.9, where 1 is the maximum; inactive means score below 0.9.

Columns and labels:
Details in all cases: primary human HUVEC with PBMC; actives raise or lower the signal
[1] = BSK_LPS_PGE2: BioMAP Diversity Plus: LPS Assay for Prostaglandin E2 (PGE2) Biomarker Activity (AID 2283082);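 on AC50: secreted prostaglandin E2 measured by ELISA in LPS-stimulated co-culture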
Outline: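 HUVEC plus PBMC co-culture stimulated with LPS; secreted PGE2 quantified by ELISA 24 h after chemical dosing. Activity fitted bidirectionally against DMSO as negative control and baseline; parallel SRB total-protein staining served as cytotoxicity check.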

[2] = read-out: Macrophage colony-stimulating factor (MCSF), CSF1 (gene 1435); assay: BSK_LPS_MCSF: BioMAP Diversity Plus: LPS Assay for Macrophage colony-stimulating factor (MCSF) Biomarker Activity (AID 2283083)
Outline: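 HUVEC–PBMC co-culture, M-CSF measured by ELISA 24 h after chemical dosing. Fitted in both directions relative to DMSO as negative control; overt cytotoxicity assessed by SRB total-protein staining in parallel cultures.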

[3] = read-out: Tissue Factor, F3 (gene 2152); assay: BSK_LPS_TissueFactor: BioMAP Diversity Plus: LPS Assay for Tissue Factor Biomarker Activity (AID 2283084)
Outline: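 Human umbilical vein endothelial cells co-cultured with PBMC were dosed with compound. Cell-surface CD142 was measured by ELISA 24 h later. Activity was fitted bidirectionally against DMSO, with SRB total-protein staining in parallel cultures for cytotoxicity.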

[4] = read-out: Tumor necrosis factor (Homo sapiens) (UniProt P01375); assay: BSK_LPS_TNFa: BioMAP Diversity Plus: LPS Assay for Tumour Necrosis Factor alpha (TNFa) Biomarker Activity (AID 2283085)
Outline: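 Human umbilical vein endothelial cells co-cultured with PBMC were exposed to test chemical and TNFa measured by ELISA 24 h after dosing. Bidirectional curve fitting was done relative to DMSO as negative control and baseline.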

[5] = read-out: Vascular cell adhesion molecule 1 (VCAM1), VCAM1 (gene 7412); assay: BSK_LPS_VCAM1: BioMAP Diversity Plus: LPS Assay for Vascular cell adhesion molecule 1 (VCAM1) Biomarker Activity (AID 2283086)
Outline: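 Human umbilical vein endothelial cells co-cultured with peripheral blood mononuclear cells under LPS stimulation were exposed to test chemical for 24 h. VCAM-1 levels were then measured by ELISA, with bidirectional curve fitting relative to DMSO as negative control and baseline.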

CD38, CD38 (gene 952) = assay: BSK_SAg_CD38: BioMAP Diversity Plus: SAg Assay for CD38 Biomarker Activity (AID 2283087)
Outline: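 Fluorescence ELISA of cell-surface CD38 served as the read-out, with either increase or decrease fitted against DMSO controls. Cells were a human umbilical vein endothelium plus PBMC co-culture under SEB/TSST-1 stimulation, measured 24 h after dosing.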

CD40, CD40 (gene 958) = assay: BSK_SAg_CD40: BioMAP Diversity Plus: SAg Assay for CD40 Biomarker Activity (AID 2283088)
Outline: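 HUVEC plus PBMC co-culture, superantigen-activated, with CD40 read by ELISA 24 h after dosing. Curves fitted in both directions against DMSO. Overt cytotoxicity checked by parallel SRB total-protein staining.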

CD69, CD69 (gene 969) = assay: BSK_SAg_CD69: BioMAP Diversity Plus: SAg Assay for CD69 Biomarker Activity (AID 2283089);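 on AC50: cell surface CD69 protein quantified by ELISA with fluorescence detection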
Outline: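 Primary human vascular co-culture (umbilical vein endothelium with peripheral blood mononuclear cells) exposed to test chemical for 24 h. CD69 levels quantified by fluorescence ELISA; DMSO served as negative control for bidirectional fitting.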

[6] = read-out: Monocyte Chemoattractant Protein-1 (MCP1), CCL2 (gene 6347); assay: BSK_SAg_MCP1: BioMAP Diversity Plus: SAg Assay for Monocyte Chemoattractant Protein-1 (MCP1) Biomarker Activity (AID 2283090)
Outline: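 MCP-1 levels in the endothelial–PBMC SAg co-culture were quantified by ELISA at 24 h post-dosing; both increases and decreases versus DMSO scored. Cytotoxicity monitored by SRB total protein in parallel cultures.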

[7] = read-out: E-selectin (Homo sapiens) (UniProt P16581); assay: BSK_SAg_Eselectin: BioMAP Diversity Plus: SAg Assay for Eselectin Biomarker Activity (AID 2283091)
Outline: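 Human umbilical vein endothelial cells co-cultured with peripheral blood mononuclear cells, SAg system. E-selectin is measured by ELISA 24 h after dosing and fitted bidirectionally against DMSO. Cytotoxicity is checked by SRB staining of parallel cultures.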

Sequence of Tumor necrosis factor (Homo sapiens) (P01375 whole entry, looked up): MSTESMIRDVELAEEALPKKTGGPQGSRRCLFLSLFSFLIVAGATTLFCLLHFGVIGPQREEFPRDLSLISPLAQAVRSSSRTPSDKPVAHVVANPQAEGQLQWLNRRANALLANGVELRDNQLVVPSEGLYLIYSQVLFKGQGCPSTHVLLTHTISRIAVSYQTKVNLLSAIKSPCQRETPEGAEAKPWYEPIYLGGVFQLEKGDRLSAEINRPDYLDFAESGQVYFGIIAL
Sequence of E-selectin (Homo sapiens) (P16581 whole entry, looked up): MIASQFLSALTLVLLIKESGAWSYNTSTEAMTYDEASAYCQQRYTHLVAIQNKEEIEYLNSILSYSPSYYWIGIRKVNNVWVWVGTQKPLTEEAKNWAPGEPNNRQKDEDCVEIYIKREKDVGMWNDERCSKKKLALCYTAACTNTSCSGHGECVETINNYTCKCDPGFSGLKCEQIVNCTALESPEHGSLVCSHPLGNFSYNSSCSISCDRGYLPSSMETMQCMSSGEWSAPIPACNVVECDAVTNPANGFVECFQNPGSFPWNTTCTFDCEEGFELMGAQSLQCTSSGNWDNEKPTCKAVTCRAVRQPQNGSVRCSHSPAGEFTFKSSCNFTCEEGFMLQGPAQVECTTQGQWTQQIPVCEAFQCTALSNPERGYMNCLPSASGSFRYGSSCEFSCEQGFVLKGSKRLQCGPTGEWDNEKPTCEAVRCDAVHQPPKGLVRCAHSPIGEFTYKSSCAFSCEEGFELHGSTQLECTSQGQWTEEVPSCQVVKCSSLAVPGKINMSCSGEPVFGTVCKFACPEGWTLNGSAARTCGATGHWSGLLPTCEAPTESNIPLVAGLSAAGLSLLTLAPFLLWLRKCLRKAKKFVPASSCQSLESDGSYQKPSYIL

| Structure (SMILES) | outcome [1] | AC50 [2] | outcome [3] | outcome [4] | AC50 [5] | AC50 (CD38, CD38 (gene 952)) | AC50 (CD40, CD40 (gene 958)) | AC50 (CD69, CD69 (gene 969)) | AC50 [6] | AC50 [7] | AC50 [1] | outcome [5] | outcome (CD38, CD38 (gene 952)) | outcome (CD40, CD40 (gene 958)) | outcome (CD69, CD69 (gene 969)) | outcome [6] | AC50 [4] | AC50 [3] | outcome [2] | outcome [7] |
| --- | --- | --- | --- | --- | --- | --- | --- | --- | --- | --- | --- | --- | --- | --- | --- | --- | --- | --- | --- | --- |
| C[C@H]1[C@H](c2ccc(Cl)cc2)SC(=O)N1C(=O)NC1CCCCC1 | inactive | 14.6 µM (active) | inactive | inactive | 12.5 µM (active) | 16 µM (active) | 15.4 µM (active) | 13.5 µM (active) | 27 µM (active) | 15.2 µM (active) |  |  |  |  |  |  |  |  |  |  |
| COP(=S)(OC)Oc1ccc(SC)c(C)c1 |  | 15.9 µM (active) | inactive | inactive |  |  |  |  |  | 33.6 µM (active) | 30.1 µM (active) | inactive | inactive | inactive | inactive | inactive |  |  |  |  |
| COP(=O)(OC)OC=C(Cl)Cl | inactive | 20 µM (active) | inactive |  | 30.1 µM (active) |  |  |  | 17.5 µM (active) | 28.9 µM (active) |  |  | inactive | inactive | inactive |  | 4.96 µM (active) |  |  |  |
| Oc1cc(Cl)ccc1Oc1ccc(Cl)cc1Cl |  | 18.7 µM (active) [middle of 4 runs] |  |  | 25.8 µM (active) [middle of 4 runs] | 12.4 µM (active) [middle of 4 runs] | 12.9 µM (active) [middle of 4 runs] | 13.5 µM (active) and 14.7 µM (active) and 14.4 µM (active) | 12.5 µM (active) [middle of 4 runs] | 12.7 µM (active) [middle of 4 runs] | 6.07 µM (active) [middle of 4 runs] |  |  |  |  |  | 31.2 µM (active) [middle of 4 runs] | 28.1 µM (active) and 14.7 µM (active) and 30.3 µM (active) |  |  |
| Cc1[nH]c(=O)n(C(C)(C)C)c(=O)c1Cl | inactive |  | inactive | inactive |  |  |  | 3.68 µM (active) | 5.42 µM (active) | 20 µM (active) |  | inactive | inactive | inactive |  |  |  |  | inactive |  |
| CC1(c2ccc(Oc3ccccc3)cc2)OC(=O)N(Nc2ccccc2)C1=O (stereo not given) |  | 20 µM (active) |  | inactive | 20 µM (active) | 19.9 µM (active) | 15.8 µM (active) | 20 µM (active) | 19.8 µM (active) | 15.6 µM (active) | 6.92 µM (active) |  |  |  |  |  |  | 28.4 µM (active) |  |  |
| CCCN(CCC)c1c([N+](=O)[O-])cc(C(F)(F)F)cc1[N+](=O)[O-] | inactive | 20 µM (active) | inactive | inactive | 29.3 µM (active) | 15.2 µM (active) | 29.5 µM (active) | 30.2 µM (active) |  | 15.4 µM (active) |  |  |  |  |  | inactive |  |  |  |  |
| O=C(Nc1ccccc1)Nc1cnns1 | inactive |  | inactive |  |  |  |  |  |  |  |  | inactive | inactive | inactive | inactive | inactive | 18.4 µM (active) |  | inactive | inactive |
| CC1(C)C(C=C(Cl)Cl)C1C(=O)OC(C#N)c1ccc(F)c(Oc2ccccc2)c1 (stereo not given) |  |  | inactive | inactive |  |  |  |  | 7.41 µM (active) |  | 5.22 µM (active) | inactive | inactive | inactive | inactive |  |  |  | inactive | inactive |
| N#CN | inactive |  | inactive | inactive |  |  |  |  |  |  |  | inactive | inactive | inactive | inactive | inactive |  |  | inactive | inactive |
| CNC(=O)/C=C(\C)OP(=O)(OC)OC | inactive |  | inactive | inactive |  |  |  |  |  |  |  | inactive | inactive | inactive | inactive | inactive |  |  | inactive | inactive |
| C#CCN1C(=O)COc2cc(F)c(N3C(=O)C4=C(CCCC4)C3=O)cc21 | inactive |  | inactive | inactive |  | 14.2 µM (active) |  |  |  | 16.3 µM (active) |  | inactive |  | inactive | inactive | inactive |  |  | inactive |  |
| CCOCN(C(=O)CCl)c1c(C)cccc1CC | inactive | 23.9 µM (active) | inactive |  | 20 µM (active) | 27 µM (active) |  | 11.8 µM (active) | 36 µM (active) | 17.1 µM (active) |  |  |  | inactive |  |  | 5.13 µM (active) |  |  |  |
